Design in all cases: scale not given: direction of the effect not stated beside the values
Experiment [1] deals with Protein translocase subunit SecA (Escherichia coli (strain K12)) (UniProt P10408). The experiment in a line: Assay to Identify E. coli SecA ATPase Inhibitors. It is filed as functional. The conditions noted are these: 30 µM.
For experiment [2], the target named is T1, Ubiquitin-activating enzyme e1, putative (Leishmania donovani (strain BPK282A1)) (UniProt E9BSI1).
T1 sequence (whole entry): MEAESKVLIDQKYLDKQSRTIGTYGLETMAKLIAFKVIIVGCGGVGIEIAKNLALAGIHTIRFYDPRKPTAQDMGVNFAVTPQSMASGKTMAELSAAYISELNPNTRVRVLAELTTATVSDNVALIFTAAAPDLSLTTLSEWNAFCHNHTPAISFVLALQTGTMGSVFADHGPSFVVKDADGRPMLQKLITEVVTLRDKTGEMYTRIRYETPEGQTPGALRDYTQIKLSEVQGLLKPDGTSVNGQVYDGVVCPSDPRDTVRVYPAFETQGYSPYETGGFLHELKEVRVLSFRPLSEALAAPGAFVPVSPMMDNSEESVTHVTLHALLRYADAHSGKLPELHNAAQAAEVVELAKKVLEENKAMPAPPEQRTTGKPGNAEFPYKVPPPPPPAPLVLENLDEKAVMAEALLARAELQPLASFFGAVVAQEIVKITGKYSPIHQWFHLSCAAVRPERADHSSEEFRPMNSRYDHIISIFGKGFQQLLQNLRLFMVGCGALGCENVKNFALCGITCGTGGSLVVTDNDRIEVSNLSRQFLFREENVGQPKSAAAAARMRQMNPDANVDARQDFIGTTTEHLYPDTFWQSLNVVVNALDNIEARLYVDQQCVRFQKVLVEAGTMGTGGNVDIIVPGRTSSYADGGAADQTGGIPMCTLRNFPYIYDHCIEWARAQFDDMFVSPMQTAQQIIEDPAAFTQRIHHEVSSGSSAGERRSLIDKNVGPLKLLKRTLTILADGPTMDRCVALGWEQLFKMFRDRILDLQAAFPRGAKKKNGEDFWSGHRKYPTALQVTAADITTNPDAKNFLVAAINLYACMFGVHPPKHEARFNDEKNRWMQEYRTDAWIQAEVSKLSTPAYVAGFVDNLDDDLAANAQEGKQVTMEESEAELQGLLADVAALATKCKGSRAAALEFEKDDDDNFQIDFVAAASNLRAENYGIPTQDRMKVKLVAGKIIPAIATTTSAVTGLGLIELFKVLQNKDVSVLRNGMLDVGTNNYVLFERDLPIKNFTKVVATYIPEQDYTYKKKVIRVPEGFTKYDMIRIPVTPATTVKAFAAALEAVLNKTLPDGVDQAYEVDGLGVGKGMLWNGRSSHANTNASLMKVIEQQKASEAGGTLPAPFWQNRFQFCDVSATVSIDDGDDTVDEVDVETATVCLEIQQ
The experiment is described as follows: Leishmania donovani Ubiquitin Activating Enzyme (LdE1). In kind it is functional. As to conditions: 30 µM.

Experiment [3] has as its target AMP-activated protein kinase, AMPK (Homo sapiens) (UniProt P54646+O43741+P54619+Q9UGJ0+Q9Y478+Q13131+Q9UGI9). The experiment in a line: AMP-dependent Kinase enzyme assay. An in vitro enzyme assay that detects ADP turnover that is directly proportional to AMPK activity. This uses naive AMPK that is activated during the assay with MK-8722. It is filed as functional. The conditions noted are these: 30 µM.

The target in experiment [4] is Sialic acid-binding Ig-like lectin 9 (Homo sapiens) (UniProt Q9Y336). The experiment is described as follows: Hs-Siglec9 ALPHAscreen SOP 20170721. As to conditions: 10 µM. In general terms: Bead proximity is the source of the signal in Alpha formats.
Sequence of Sialic acid-binding Ig-like lectin 9 (Homo sapiens) (Q9Y336 whole entry): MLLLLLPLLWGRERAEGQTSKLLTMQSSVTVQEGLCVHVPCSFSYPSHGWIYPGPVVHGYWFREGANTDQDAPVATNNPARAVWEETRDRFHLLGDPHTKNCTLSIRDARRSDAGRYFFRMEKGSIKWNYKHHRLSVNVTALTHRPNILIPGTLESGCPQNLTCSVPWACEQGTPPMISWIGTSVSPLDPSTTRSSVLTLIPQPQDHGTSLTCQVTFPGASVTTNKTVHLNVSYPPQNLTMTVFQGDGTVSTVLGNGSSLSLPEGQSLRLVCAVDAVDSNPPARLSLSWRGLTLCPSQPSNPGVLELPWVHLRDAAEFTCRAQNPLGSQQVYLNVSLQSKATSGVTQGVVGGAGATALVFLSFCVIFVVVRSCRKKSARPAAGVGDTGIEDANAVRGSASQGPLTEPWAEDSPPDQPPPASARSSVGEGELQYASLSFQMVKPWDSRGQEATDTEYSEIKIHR
The test system of a further experiment is Trypanosoma cruzi. The experiment is described as follows: Trypanosoma cruzi phosphomannomutase and mannose-1-phosphate guanylyltransferase assay. It is filed as functional. The conditions noted are these: 10 µM.
The target in experiment [5] is T2, Arginase-2, mitochondrial (Homo sapiens) (UniProt P78540).
T2 sequence (whole entry): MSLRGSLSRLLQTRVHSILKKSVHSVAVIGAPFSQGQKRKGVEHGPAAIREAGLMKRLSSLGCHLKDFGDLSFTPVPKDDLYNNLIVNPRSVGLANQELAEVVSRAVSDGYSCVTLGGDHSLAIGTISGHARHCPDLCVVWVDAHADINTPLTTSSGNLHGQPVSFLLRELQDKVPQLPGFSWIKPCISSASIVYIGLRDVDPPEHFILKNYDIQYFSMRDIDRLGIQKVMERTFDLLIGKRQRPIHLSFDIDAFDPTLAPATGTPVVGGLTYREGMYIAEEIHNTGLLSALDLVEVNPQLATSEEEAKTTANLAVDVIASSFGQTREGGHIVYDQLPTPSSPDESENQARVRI
The experiment is described as follows: in vitro enzyme assay to detect the production of urea directly proportional to the activity of Arginase II. Note: in the data most compounds retested in dose-response had high values. The conditions noted are these: 33.3 µM. In kind it is functional.

The target of experiment [6] is T3, Proteasome subunit beta (Trypanosoma cruzi) (UniProt O96673).
T3 sequence (whole entry): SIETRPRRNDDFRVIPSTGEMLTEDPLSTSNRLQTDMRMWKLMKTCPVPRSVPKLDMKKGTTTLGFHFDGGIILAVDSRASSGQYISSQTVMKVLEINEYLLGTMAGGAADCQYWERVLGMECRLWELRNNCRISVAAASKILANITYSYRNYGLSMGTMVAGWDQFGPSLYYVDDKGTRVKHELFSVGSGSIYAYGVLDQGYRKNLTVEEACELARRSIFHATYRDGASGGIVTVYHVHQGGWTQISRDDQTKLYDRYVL
The experiment in a line: Trypanosoma cruzi proteasome chymotrypsin-like activity (TcProtChymo) assay. Note: in the data most compounds retested in dose-response had high values. It is filed as functional. The conditions noted are these: 9.37 µM.

A further experiment is filed under the species Homo sapiens. The experiment in a line: To identify inhibition of the IFN signalling (Jak-Stat) pathway via expression of an eGFP reporter gene under the control of an IFN-stimulated response element (ISRE) containing MxA promoter. The conditions noted are these: 30 µM. It is filed as functional. A general note: Reporter assays use an easily measured gene product as a stand-in for the process of interest.

The target of experiment [7] is T4, Tyrosyl-tRNA synthetase, putative (Trypanosoma cruzi (strain CL Brener)) (UniProt Q4DSP6).
T4 sequence (whole entry): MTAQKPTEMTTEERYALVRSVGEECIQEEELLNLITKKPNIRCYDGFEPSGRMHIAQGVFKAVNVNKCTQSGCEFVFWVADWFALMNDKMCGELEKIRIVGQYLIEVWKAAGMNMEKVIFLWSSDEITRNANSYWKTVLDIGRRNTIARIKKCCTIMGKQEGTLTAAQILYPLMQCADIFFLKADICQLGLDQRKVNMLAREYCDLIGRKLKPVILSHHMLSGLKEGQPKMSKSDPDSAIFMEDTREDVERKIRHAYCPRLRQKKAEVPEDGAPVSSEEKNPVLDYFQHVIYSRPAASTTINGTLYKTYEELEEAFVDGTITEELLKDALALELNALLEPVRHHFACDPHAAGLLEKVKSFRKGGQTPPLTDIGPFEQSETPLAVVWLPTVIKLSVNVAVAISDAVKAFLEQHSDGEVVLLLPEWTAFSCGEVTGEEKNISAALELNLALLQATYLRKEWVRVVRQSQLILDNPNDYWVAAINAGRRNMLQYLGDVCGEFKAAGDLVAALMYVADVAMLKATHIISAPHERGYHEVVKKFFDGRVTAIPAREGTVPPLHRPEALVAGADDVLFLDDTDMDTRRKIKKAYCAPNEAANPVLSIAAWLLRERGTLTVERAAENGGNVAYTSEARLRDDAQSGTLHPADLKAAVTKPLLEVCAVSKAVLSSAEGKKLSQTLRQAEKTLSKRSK
The experiment is described as follows: Trypanosoma cruzi tyrosyl tRNA synthetase (TcYRS) _High Tyrosine SOP. Note: in the data most compounds retested in dose-response had high values. In kind it is functional. As to conditions: 30 µM.

The target in experiment [8] is T4, Tyrosyl-tRNA synthetase, putative (Trypanosoma cruzi (strain CL Brener)). The experiment in a line: Trypanosoma cruzi tyrosyl tRNA synthetase (TcYRS) SOP. The conditions noted are these: 30 µM. It is filed as functional.
The target in experiment [9] is Chromo domain-containing protein 1 (Saccharomyces cerevisiae (strain ATCC 204508 / S288c) (Baker's yeast)) (UniProt P32657). The experiment is described as follows: ScCHD-1 Enzyme Inhibition Assay. Note: in the data most compounds retested in dose-response had high values. In kind it is functional. The conditions noted are these: 30 µM.
Sequence of Chromo domain-containing protein 1 (Saccharomyces cerevisiae (strain ATCC 204508 / S288c) (Baker's yeast)) (P32657 whole entry, the tested form may be a part): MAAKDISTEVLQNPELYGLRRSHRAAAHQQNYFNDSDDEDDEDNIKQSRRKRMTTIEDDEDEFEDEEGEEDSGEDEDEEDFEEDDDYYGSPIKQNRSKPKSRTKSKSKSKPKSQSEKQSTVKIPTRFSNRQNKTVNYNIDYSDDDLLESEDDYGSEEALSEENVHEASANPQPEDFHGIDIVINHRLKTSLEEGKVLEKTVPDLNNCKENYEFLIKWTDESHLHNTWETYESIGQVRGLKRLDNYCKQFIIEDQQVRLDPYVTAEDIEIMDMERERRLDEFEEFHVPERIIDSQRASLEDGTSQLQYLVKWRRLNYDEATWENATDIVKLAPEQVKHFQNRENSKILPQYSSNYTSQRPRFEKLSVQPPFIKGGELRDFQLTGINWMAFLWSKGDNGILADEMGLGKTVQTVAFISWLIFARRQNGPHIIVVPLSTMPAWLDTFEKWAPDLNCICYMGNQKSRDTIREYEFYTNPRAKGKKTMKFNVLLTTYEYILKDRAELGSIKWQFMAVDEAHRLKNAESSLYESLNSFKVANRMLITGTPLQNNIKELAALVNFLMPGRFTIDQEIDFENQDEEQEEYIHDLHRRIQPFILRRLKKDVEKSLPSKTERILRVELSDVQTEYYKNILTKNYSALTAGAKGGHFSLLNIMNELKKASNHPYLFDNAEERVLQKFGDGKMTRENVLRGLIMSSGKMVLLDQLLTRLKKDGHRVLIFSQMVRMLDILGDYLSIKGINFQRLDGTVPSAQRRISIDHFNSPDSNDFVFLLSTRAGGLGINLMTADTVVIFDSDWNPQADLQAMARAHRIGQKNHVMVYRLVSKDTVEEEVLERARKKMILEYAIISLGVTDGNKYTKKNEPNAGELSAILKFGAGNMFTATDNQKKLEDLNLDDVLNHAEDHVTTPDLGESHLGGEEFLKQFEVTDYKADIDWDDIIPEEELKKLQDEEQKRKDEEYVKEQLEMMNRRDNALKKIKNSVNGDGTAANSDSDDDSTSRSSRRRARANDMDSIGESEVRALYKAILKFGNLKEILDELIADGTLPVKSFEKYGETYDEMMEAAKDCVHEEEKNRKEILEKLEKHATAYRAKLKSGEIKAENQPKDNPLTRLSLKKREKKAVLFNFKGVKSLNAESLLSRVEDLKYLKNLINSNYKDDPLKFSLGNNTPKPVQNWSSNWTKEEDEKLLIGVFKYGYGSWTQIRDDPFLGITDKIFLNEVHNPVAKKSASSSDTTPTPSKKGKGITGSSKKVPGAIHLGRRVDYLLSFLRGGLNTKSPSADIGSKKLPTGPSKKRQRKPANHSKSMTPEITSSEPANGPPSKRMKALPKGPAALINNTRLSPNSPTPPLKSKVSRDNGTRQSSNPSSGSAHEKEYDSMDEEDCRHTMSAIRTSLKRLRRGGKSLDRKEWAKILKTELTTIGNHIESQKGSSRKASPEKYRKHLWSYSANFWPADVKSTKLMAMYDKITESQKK

Each structure is given as a SMILES string. For some of these results: Results with a measured potency or affinity are listed apart.

Sequence of Protein translocase subunit SecA (Escherichia coli (strain K12)) (P10408 whole entry): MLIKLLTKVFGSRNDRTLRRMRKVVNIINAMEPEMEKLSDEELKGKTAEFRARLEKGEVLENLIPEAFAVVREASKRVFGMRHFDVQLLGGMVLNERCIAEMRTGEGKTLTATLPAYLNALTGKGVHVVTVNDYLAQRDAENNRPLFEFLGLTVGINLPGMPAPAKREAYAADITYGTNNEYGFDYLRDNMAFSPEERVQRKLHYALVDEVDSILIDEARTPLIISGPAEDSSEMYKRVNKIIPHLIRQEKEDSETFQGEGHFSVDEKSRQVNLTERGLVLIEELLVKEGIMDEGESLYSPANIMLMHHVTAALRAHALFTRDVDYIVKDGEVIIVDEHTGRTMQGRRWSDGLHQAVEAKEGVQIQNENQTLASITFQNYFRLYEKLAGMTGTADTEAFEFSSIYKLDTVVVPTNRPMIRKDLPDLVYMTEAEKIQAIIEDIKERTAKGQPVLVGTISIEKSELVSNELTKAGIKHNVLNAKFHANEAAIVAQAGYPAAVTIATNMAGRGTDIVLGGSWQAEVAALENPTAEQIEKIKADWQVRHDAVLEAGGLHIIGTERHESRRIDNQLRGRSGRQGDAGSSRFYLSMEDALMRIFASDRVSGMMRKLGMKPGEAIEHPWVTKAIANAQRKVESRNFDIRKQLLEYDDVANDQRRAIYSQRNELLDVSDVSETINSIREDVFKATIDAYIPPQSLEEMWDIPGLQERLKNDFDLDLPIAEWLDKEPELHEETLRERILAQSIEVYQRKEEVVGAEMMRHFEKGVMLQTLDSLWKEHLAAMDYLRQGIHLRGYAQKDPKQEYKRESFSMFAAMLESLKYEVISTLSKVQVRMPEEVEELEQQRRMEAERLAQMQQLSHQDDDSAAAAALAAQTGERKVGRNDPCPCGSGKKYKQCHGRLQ

For the molecule `Cc1nc(CCCNC(=O)C2CC(=O)N(C(C)(C)C)C2)sc1C` (stereo not drawn), the Percent Effect in experiment [1] is -3.07%; in [2], 5.48%; in experiment [3], -0.283%; in [4], 4.12%; with Trypanosoma cruzi it was -3.57%; in experiment [5], -2%. The Percent Effect in [6] was 7.79%; in the experiment listed under Homo sapiens, 12.9%; in experiment [7], 5.21%; in [8], 13.6%; in [9], -5.51%.

For `COCCN1C(=O)CC(N2CCN(c3ccc(OC)cc3)CC2)C1=O` (stereo not drawn), the Percent Effect worked out at 1.03% in [1]; 6.94% in experiment [2]; 1.7% in [3]; 4.19% in experiment [4]; 4.37% with Trypanosoma cruzi; 13.7% in experiment [5]. For the same molecule, the Percent Effect was 16.8% in experiment [6]; -7.93% in the experiment listed under Homo sapiens; 8.42% in experiment [7]; 15.4% in experiment [8]; -3.31% in experiment [9].

For `Cc1cncc(C(=O)N2CCC(Cn3cc(-c4ccsc4)nn3)CC2)c1`, the Percent Effect is -2.48% in experiment [1]; 2.7% in [2]; 0.205% in experiment [3]; 2.1% in experiment [4]; -3.86% with Trypanosoma cruzi; -0.476% in experiment [5]. Also, the Percent Effect was 11.6% in experiment [6]; 7.16% in the experiment listed under Homo sapiens; 1.59% in [7]; 9.76% in [8]; -1.22% in experiment [9].

For the molecule `NC(=O)CSCCC(=O)N1CCCC1c1ccsc1` (stereo not drawn), the Percent Effect was -2.98% in [1]; 1.39% in experiment [2]; -4.14% in [3]; 8.9% in [4]; 4.76% with Trypanosoma cruzi; 19% in experiment [5]. The Percent Effect in experiment [6] was 4.74%; in the experiment filed under Homo sapiens, 13.9%; in experiment [7], 3.16%; in [8] it was 7.69%; in [9], -1.44%.

Turning to `CC(C)Oc1ncnc2c1CCN(C(=O)c1cccn1C)CC2`, the Percent Effect was -3.69% in experiment [1]; 13.3% in experiment [2]; 9.51% in [3]; -7.87% in [4]; -4.53% with Trypanosoma cruzi; -3.03% in [5]. Also, the Percent Effect is 11.2% in experiment [6]; 9.21% in the experiment listed under Homo sapiens; 2.13% in experiment [7]; 8.97% in experiment [8]; -0.243% in experiment [9].

Regarding `CC(O)CN1CCN(C(=O)c2ccc(Cn3cccc3)cc2)CC1` (stereo not drawn), the Percent Effect in experiment [1] is -2.39%; in experiment [2], 13.5%; in experiment [3], -8.63%; in [4] it was -2.4%; in the experiment on Trypanosoma cruzi, -3.49%; in [5], -6.81%. In addition, the Percent Effect in experiment [6] was 17.8%; in the experiment filed under Homo sapiens, 6.79%; in [7] it was 10.3%; in experiment [8], 25.9%; in experiment [9] it was -2.47%.

As for `Cn1nnc2c1C(COCC1CC1)CN(C(=O)Cc1ccsc1)C2` (stereo not drawn), the Percent Effect is -5.15% in [1]; 23.4% in [2]; -3.67% in [3]; 0.591% in experiment [4]; 4.63% in the experiment with Trypanosoma cruzi; -3.23% in experiment [5]. The Percent Effect in experiment [6] was 9.57%; in the experiment filed under Homo sapiens, 4.27%; in experiment [7], -1.06%; in experiment [8], 14.1%; in experiment [9], -12.5%.

As to `O=C(NCC1CCOCC1)[C@@H]1C[C@@H]2CCN(Cc3ccco3)C[C@H]2O1`, the Percent Effect is -0.876% in experiment [1]; 5.33% in experiment [2]; -1.12% in experiment [3]; 6.61% in experiment [4]; -5.02% with Trypanosoma cruzi; -54.7% in [5]. For the same molecule, the Percent Effect is 10.1% in experiment [6]; -10.2% in the experiment filed under Homo sapiens; 2.08% in experiment [7]; 7.5% in experiment [8]; -6.48% in [9].

Source of the values: ChEMBL document CHEMBL3988442, “University of Dundee, Small-Polar-MMV Screening Library” (2021).
